NPC1 promoter act: NPC1 promoter activation. 2.4% of 320,000 active. Huh7 NPC1 promoter luciferase reporter, 24 h. Potency, µM (titrated, usually from 9.22 µM), usual class: activators. AID 485313; further: nearly all actives have a fitted effect of over 60% in size
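Luminescence read-out of NPC1 promoter-driven luciferase in stably transfected Huh7 cells; compounds delivered in DMSO and left 24 h at 37C, 5% CO2, qHTS titration format.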
ELG1 DNA repair: blocks ELG1-dependent DNA repair in HEK293T cells. HEK293T ELG1-luciferase reporter, luminescence, 16 h; DNA damage induced by 5-fluorouridine. Potency, µM (top dose mostly 46.1 µM), usual class: inhibitors. 2.3% of 330,000 active. AID 504467; further: nearly all actives have a fitted effect of over 55% in size
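Luminescence from the luciferase reporter, measured 30 min after ONE-Glo reagent at room temperature, was the read-out. Beforehand, 2,000 cells per well were exposed for 16 hr at 37 °C to 5-fluorouridine together with compound or vehicle.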
FLuc counter: firefly luciferase modulation, counter-screen for miR-21 project; P08659; purified FLuc, Km substrates, luminescence inhibition; 6.9% of 360,000 active; Potency, µM (series often up to 57.5 µM), actives largely listed as inhibitors; further: nearly all actives have a fitted effect of over 55% in size
Target sequence (P08659 whole entry, looked up): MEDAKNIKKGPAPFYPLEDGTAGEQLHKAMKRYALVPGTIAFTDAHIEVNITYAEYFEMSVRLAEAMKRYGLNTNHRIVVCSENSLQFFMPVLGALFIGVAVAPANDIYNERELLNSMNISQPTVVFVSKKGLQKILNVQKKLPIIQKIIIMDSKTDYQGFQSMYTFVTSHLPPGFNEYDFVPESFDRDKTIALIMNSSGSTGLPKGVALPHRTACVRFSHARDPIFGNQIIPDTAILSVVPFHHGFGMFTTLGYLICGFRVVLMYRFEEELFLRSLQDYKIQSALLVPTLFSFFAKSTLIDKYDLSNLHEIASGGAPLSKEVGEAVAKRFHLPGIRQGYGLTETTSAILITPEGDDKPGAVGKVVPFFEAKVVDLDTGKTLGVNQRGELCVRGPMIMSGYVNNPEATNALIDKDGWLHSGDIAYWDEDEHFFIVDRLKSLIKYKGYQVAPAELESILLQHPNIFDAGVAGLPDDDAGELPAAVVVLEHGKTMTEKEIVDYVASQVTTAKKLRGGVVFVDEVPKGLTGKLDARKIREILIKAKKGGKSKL
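Biochemical qHTS of compounds, final roughly 60 µM downward over six points, against 10 nM purified firefly luciferase using Km concentrations of substrates (10 uM D-luciferin, 10 uM ATP) in Tris acetate pH 7.5 buffer; luminescence output.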
Rab9 prom act: activates the Rab9 promoter; Huh7 Rab9 promoter-luciferase reporter, luminescence, 24 h; 2.8% of 320,000 active; Potency, µM (titrated, usually from 9.22 µM), hits mostly activators; further: nearly all actives have a fitted effect of over 60% in size
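Huh7 cells stably carrying a Rab9 promoter-luciferase reporter, 1500 cells per well in OP-MEM I with 10% FBS, treated with compound 24 hours at 37C. Luciferase activity read by luminescence after 10 minutes with Amplite reagent.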
ELG1 genotox: inducers of genotoxicity in HEK293T ELG1-luciferase cells | HEK293T ELG1-luciferase reporter, luminescence, 16 h | Potency, µM (series often up to 46 µM), most hits filed as activators | 1.3% of 330,000 active | AID 504466; further: nearly all actives have a fitted effect of over 60% in size
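Genotoxic stress is detected as increased luminescence from luciferase-tagged ELG1 in HEK293T cells, measured with ONE-Glo after a 16 hr treatment at 37 °C.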
SMN2 splice up: SMN2 splice variant enhancement; HEK293 SMN2-luciferase splicing reporter, luminescence, 30-36 h; Potency, µM (doses to about 46.1 µM), usual class: activators; 2.8% of 210,000 active; AID 1458; further: nearly all actives have a fitted effect of over 55% in size
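HEK293 cells carry an SMN2 minigene-luciferase reporter in which exon 7 inclusion puts luciferase in frame. Cells were seeded at 2000 cells/well, attached for 10-12 hours, then exposed to compounds for 30-36 hours at 37C before ONE-Glo luminescence.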
Hits are given with their value; i = inactive; ? = inconclusive; nt = no result given; [ ] = dose if it differs, or a comment. The list is not random: actives were taken first. Their share in the collection is about 9.2%. The call rests on the fitted dose curve; in most records, active means well fitted curve in the direction sought with a large enough effect; inconclusive means small, poorly fitted or top-dose-only effect, or another doubt; inactive means no such curve, though single readings can be large; an effect the other way counts as inactive or inconclusive.

SMILES	NPC1 promoter act	ELG1 DNA repair	FLuc counter	Rab9 prom act	ELG1 genotox	SMN2 splice up
O=C(Nc1ccc2c(c1)CCC2)c1ccccc1Br	1.6µM	?	4.8µM	1.6µM	2.3µM	nt
CC(=O)N1CCc2c(sc3c2c(=O)n(Cc2ccccc2)c(=O)n3Cc2cccc(Cl)c2)C1	nt	nt	i	nt	nt	i
Cc1cccc(C)c1Nc1nc2ccccc2nc1NS(=O)(=O)c1ccccc1	nt	nt	?	nt	nt	i
CCN(CC)c1ccc(/C=C2\C(=N)N3N=C(CC(=O)N4CCOCC4)SC3=NC2=O)cc1	i	?	27µM	i	i	nt
Cn1c2ccccc2c(=O)c2ccc(C#Cc3ccccn3)cc21	i	?	i	i	i	nt
COC(=O)CCn1nnc(-c2ccc(C)cc2)n1	i	?	17µM	i	?	i
Cc1ccc(S(=O)(=O)Nc2ccc3c(c2)n(C)c(=O)n3C)c(C)c1	i	?	i	i	?	nt
CCOC(=O)c1cc(-c2ccccc2)n(CC(=O)NCc2ccccc2OC)c1C	nt	nt	i	nt	nt	nt
COc1ccc(S(=O)(=O)NCCS(=O)(=O)N2CCN(c3ccccc3F)CC2)cc1	nt	nt	i	nt	nt	nt
CC(=O)N1CCC2(CCN(Cc3nccs3)CC2)CC1	nt	nt	nt	nt	nt	i
CN(C1CCCCC1)S(=O)(=O)c1ccc(S(=O)(=O)N2CCN(C(=O)c3ccccc3F)CC2)cc1	i	18.4µM	i	i	i	i
Cc1sc(NC(=O)c2ccco2)c(CN2CCN(Cc3ccccc3)CC2)c1C	i	13µM	?	i	i	i
COc1ccc(CCn2c(N)c(C(=O)NCc3ccco3)c3nc4ccccc4nc32)cc1OC	i	10µM	i	i	i	i
N#C/C(=C/Nc1ccccc1)c1ccsc1	nt	nt	?	nt	nt	i
O=c1c(/C=N\NS(=O)(=O)c2ccccc2)coc2ccc(Cl)cc12	i	14.6µM	i	i	i	nt
COc1cccc(NC(=S)NN=C2CCCCCC2)c1	3.5µM	?	8.5µM	3.2µM	?	14µM
CCc1ccc(NC(=O)CSc2nc3ccccc3nc2N2CCCCC2)cc1	i	?	?	i	i	nt
CC(NC(=O)Nc1ccccc1Cl)c1ccc2c(c1)OCO2 (stereo not drawn)	i	?	i	i	i	nt
COc1ccc(CCNC(=O)CCn2c(=O)c3ccccc3n(Cc3ccccc3F)c2=O)cc1OC	nt	nt	i	nt	nt	i
CCCCS(=O)(=O)CC(O)CSc1nc(-c2ccc(C)cc2)cc(-c2ccccc2)c1C#N (stereo not drawn)	nt	nt	i	nt	nt	i
Cc1nc2ccccc2c2oc(C(=O)NCCN3CCCCC3C)cc12 (stereo not drawn)	i	i	i	i	i	i
COc1ccccc1NC(=O)CN1C(=O)CC(c2ccc(C)c(C)c2)=Nc2ccccc21	nt	nt	13µM	nt	nt	nt
Cc1c(NC(=O)CSc2nnc3c4ccccc4n(CCc4ccccc4)c3n2)c(=O)n(-c2ccccc2)n1C	i	?	i	i	i	3.2µM
CCOC(=O)C1=C(Cc2ccc(C)cc2)C(=O)c2ccccc2C1=O	i	?	13µM	i	i	i
Cc1ccccc1CN(C)C(=O)COC(=O)c1ccc2[nH]c(C)c(C)c2c1	nt	26µM	nt	nt	i	nt
SMILES	NPC1 promoter act	ELG1 DNA repair	FLuc counter	Rab9 prom act	ELG1 genotox	SMN2 splice up
c1ccc(COc2cccc(CN3CCc4ccccc4C3)c2)cc1	i	i	i	i	i	nt
Cc1cc(C)c2c(N)c(C(=O)N/N=C/c3ccccc3)sc2n1	1.78µM	?	3.38µM	1.78µM	?	nt
COc1ccc(N2C(=O)c3ccccc3NC2c2ccc(OC)c(Cn3cc([N+](=O)[O-])cn3)c2)cc1 (stereo not drawn)	2.82µM	?	i	?	i	nt
COc1ccccc1N1CCN(C(=O)c2cc3c(=O)n(Cc4cccs4)ccc3nc2C)CC1	nt	nt	i	nt	nt	nt
COc1cccc(Cn2c(CNS(=O)(=O)c3ccc(F)c(Cl)c3)nc3cccnc32)c1	nt	nt	i	nt	nt	nt
Cc1cccc(N2CCN(C(=O)Cc3c(C(=O)O)c(C)cn3C)CC2C)c1 (stereo not drawn)	nt	nt	i	nt	nt	nt
CN(CCCC1CCCC1)C(=O)CCc1nnc(-c2ccccc2)o1	?	?	12µM	2.51µM	20.6µM	12.6µM
Clc1ccc(NCc2cccnc2)cc1	i	i	i	i	i	nt
COc1ccc(/C(N)=N/OC(=O)CCc2ccccc2)cc1OC	i	?	i	i	i	i
CCN(CC)S(=O)(=O)c1ccc(N2CCOCC2)c(NC(=O)c2ccc3ccccc3c2)c1	i	15µM	i	i	i	i
COc1cccc(/C=N/NC(=O)CN(CCc2ccccc2)S(=O)(=O)c2ccc(NC(C)=O)cc2)c1	i	23µM	i	i	i	i[1.84 µM]
CC(C)(C)c1ccc(Oc2ccc(NC(=O)c3ccco3)cn2)cc1	i	i	?	i	i	nt
Cc1ccc(-c2nc(CCNC(=O)C(=O)Nc3ccc(C)c(Cl)c3)cs2)cc1	nt	nt	i	nt	nt	nt
CC1CCc2nc(NC(=O)COc3ccc(C(C)(C)C)cc3)sc2C1 (stereo not drawn)	nt	nt	i	nt	nt	nt
Cc1cc(/C=C(\C#N)C(=O)NC2CC2)c(C)[nH]1	4µM	?	12µM	3.2µM	?	11µM
CCOC(=O)c1ccccc1NC(=O)Nc1cc2c(cc1N1CCCC1)n(C)c(=O)n2C	nt	nt	i	nt	nt	i
CCN1C(=O)c2ccc(C(=O)Nc3ncc(C)s3)cc2C1=O	i	?	1.7µM	?	?	i
Cc1ccc(CN2CCCN(CC(=O)Nc3ccc(C)cc3C)S2(=O)=O)cc1	nt	nt	i	nt	nt	nt
O=[N+]([O-])c1ccc(/C=N/Nc2ccccn2)cc1	?	?	i	?	i	nt
CC1CCc2c(sc(NC(=O)c3ccco3)c2C(=O)O)C1 (stereo not drawn)	?	?	7.6µM	i	i	nt
Cc1ccc(NC(=O)c2cc(=O)c3ccccc3o2)cc1S(=O)(=O)N1CCCCC1	i	16µM	i	i	i	i
CC(C)CSC1=NSC2=NC(=O)/C(=C\c3cccs3)C(=N)N12	i	?	?	i	i	?
Cc1ccc(/C=N\Nc2nc3ccc(Cl)cc3[nH]2)o1	2.5µM	?	8.5µM	4.5µM	i	?
CCC(=O)NC(=S)Nc1cccc(NC(=O)c2ccc(Cl)cc2Cl)c1	i	i	12µM	i	i	i
Nc1ncncc1-c1ccc(Cl)cc1	i	i	i	i	i	nt
COc1cccc(-c2csc(NC(=O)C3CC3)n2)c1	?	?	10.7µM	?	11.6µM	i
Cc1ccc(/C=N/NC(=O)c2ccc3c(c2)OCCO3)s1	?	?	3.38µM	?	?	nt
Cc1ccc(S(=O)(=O)NCC(=O)OCC(=O)c2cc(C)n(-c3ccccc3)c2C)cc1	i	?	15µM	i	i	?
CCn1cc(C(=O)N2CCN(c3ccc(OC)cc3)CC2)c(=O)c2cc(S(=O)(=O)N3CCOCC3)ccc21	i	i	i	i	i	?
